For assay [1], the target named is Estrogen receptor (Homo sapiens) (UniProt P03372). The assay is described as follows: OT_ER_ERaERa_1440: Odyssey Thera (OT) 24-hour HEK293T Protein-Complementation Assay for Estrogen Receptor-alpha/-alpha Homodimer (AID 2283349).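 Note: hits raise fluorescence above DMSO for agonists and antagonists alike.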 In outline:
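HEK293T, stable ERα LBD (aa 310-547) homodimer PCA; 24 h compound exposure; mean fluorescence intensity (nuclear for agonists, nuclear plus cytoplasmic for antagonists) vs vehicle; positive fitting direction, DMSO baseline.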

For assay [2] the target is unchanged. The assay can be described thus: OT_ER_ERaERa_0480: Odyssey Thera (OT) 8-hour HEK293T Protein-Complementation Assay for Estrogen Receptor-alpha/-alpha Homodimer (AID 2283351).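 Note: rise in fluorescence from reassembled reporter fragments on ERα LBD homodimer in nucleus or whole cell.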 In outline:
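HEK293T cells stably expressing a PCA pair of ER alpha LBD (residues 310-547) were dosed for 8 hours. The gain in fluorescence intensity, nuclear for agonists and whole-cell for antagonists, was measured by laser scanning cytometry against DMSO vehicle.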

Assay [3] has as its target T1, Estrogen receptor (Homo sapiens) + Estrogen receptor beta (Homo sapiens) (UniProt P03372+Q92731). The assay is described as follows: OT_ER_ERaERb_0480: Odyssey Thera (OT) 8-hour HEK293T Protein-Complementation Assay for Estrogen Receptor-alpha/-beta Heterodimer (AID 2283352). In outline: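 Fluorescence increase from reconstituted reporter fragments, quantified by laser scanning cytometer, reflects ER-alpha/ER-beta heterodimer formation in human HEK293T cells. Exposure 8 h; positive-direction fitting against DMSO vehicle.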

Assay [4] deals with T1, Estrogen receptor (Homo sapiens) + Estrogen receptor beta (Homo sapiens). The assay can be described thus: OT_ER_ERaERb_1440: Odyssey Thera (OT) 24-hour HEK293T Protein-Complementation Assay for Estrogen Receptor-alpha/-beta Homodimer (AID 2283356).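 Note: heteromer of ER alpha and ER beta binding domains; hits raise reporter fluorescence and both agonists and antagonists give an increase.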 Put shortly:
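Fragment complementation between ER alpha (310-547) and ER beta (263-489) ligand-binding domains in HEK293T cells; signal read 24 h post-dosing by laser scanning cytometer. Gain of fluorescence relative to DMSO fitted.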

Assay [5] concerns the target Estrogen receptor beta (Homo sapiens) (UniProt Q92731). The assay can be described thus: OT_ER_ERbERb_0480: Odyssey Thera (OT) 8-hour HEK293T Protein-Complementation Assay for Estrogen Receptor-beta/-beta Homodimer (AID 2283357).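 Note: active means signal gain over DMSO baseline.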 In outline: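 ER-beta LBD homodimer PCA stably expressed in HEK293T; 8 h compound exposure, then formaldehyde fixation and Draq5 staining. Gain in nuclear/cytoplasmic fluorescence intensity versus DMSO vehicle, read on laser scanning cytometer.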

The target of assay [6] is human Constitutive Androstane Receptor (CAR), NR1I3 (gene 9970) (UniProt Q14994). The assay is described as follows: NVS_NR_hCAR_Antagonist: NovaScreen (NVS) Nuclear Receptor Binding Assay for human Constitutive Androstane Receptor Antagonism (CAR) (AID 2283344). Put shortly:
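Single 25 uM duplicate primary screen, with concentration-series follow-up on actives. Cell-free binding format run in antagonist mode, TR-FRET signal taken 1 h post-dose; activity is signal loss relative to DMSO.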

In assay [7] the target is bovine Estrogen Receptor (ER), ESR1 (gene 407238) (UniProt P49884). The assay can be described thus: NVS_NR_bER: NovaScreen (NVS) Nuclear Receptor Binding Assay for bovine Estrogen Receptor (ER) (AID 2283345).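 Note: actives lower the bound radioligand count which means they displace the ER ligand.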 Put shortly: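 Displacement of a radioligand from estrogen receptor in bovine uterine membrane preparations; scintillation signal taken at 18 hours, DMSO as baseline. Single-concentration duplicates (25 uM) preceded concentration-response follow-up of actives.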
Chain of bovine Estrogen Receptor (ER), ESR1 (gene 407238) (P49884 whole entry, looked up): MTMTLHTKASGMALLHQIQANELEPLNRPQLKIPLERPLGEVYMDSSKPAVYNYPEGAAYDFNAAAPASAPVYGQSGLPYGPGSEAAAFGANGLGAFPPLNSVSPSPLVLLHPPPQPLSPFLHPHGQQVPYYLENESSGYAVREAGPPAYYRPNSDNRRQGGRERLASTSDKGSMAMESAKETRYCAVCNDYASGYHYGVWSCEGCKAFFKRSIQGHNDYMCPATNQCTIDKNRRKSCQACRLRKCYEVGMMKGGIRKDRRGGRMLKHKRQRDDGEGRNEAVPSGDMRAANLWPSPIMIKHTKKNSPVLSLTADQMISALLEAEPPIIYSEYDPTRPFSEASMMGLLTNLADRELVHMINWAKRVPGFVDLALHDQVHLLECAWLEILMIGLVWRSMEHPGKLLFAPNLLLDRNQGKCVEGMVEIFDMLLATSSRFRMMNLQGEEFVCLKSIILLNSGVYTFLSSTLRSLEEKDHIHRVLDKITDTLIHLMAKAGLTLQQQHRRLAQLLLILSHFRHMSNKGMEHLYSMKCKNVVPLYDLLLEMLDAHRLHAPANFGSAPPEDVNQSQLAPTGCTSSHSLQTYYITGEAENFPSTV

Assay [8] addresses Estrogen receptor (Homo sapiens) (UniProt P03372). The assay can be described thus: NVS_NR_hER: NovaScreen (NVS) Nuclear Receptor Binding Assay for human Estrogen Receptor (ER) (AID 2283348). Put shortly: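 Cell-free MCF7-derived ER preparation, specific radioligand displaced by test compound, read by scintillation counting 18 h post-dosing. Duplicate single-point 25 uM screen, then concentration-response confirmation; DMSO baseline.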

In assay [9] the target is Bile acid receptor (Homo sapiens) (UniProt Q96RI1). The assay can be described thus: NVS_NR_hFXR_Antagonist: NovaScreen (NVS) Nuclear Receptor Binding Assay for human Farnesoid X Receptor Antagonism (FXR) (AID 2283350). Put shortly:
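Antagonist-format time-resolved FRET binding assay with extracted human receptor protein, read 1 hour after compound addition. Compounds first screened at 25 uM in duplicate, then actives tested in concentration series, with loss of signal relative to DMSO.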

Assay [10] addresses human Peroxisome Proliferator-activated Receptor alpha (PPARa), PPARA (gene 5465) (UniProt Q07869). The assay is described as follows: NVS_NR_hPPARa: NovaScreen (NVS) Nuclear Receptor Binding Assay for human Peroxisome Proliferator-activated Receptor alpha (PPARa) (AID 2283359).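 Note: activity means loss of TR-FRET signal versus DMSO baseline.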 In outline:
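Loss of TR-FRET binding signal relative to DMSO was measured 1 h after chemical addition to extracted receptor protein. Chemicals were first tested in duplicate at 25 uM, and actives were followed up in concentration series.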

Assay [11] addresses Retinoic acid receptor alpha (Homo sapiens) (UniProt P10276). The assay can be described thus: NVS_NR_hRARa_Agonist: NovaScreen (NVS) Nuclear Receptor Binding Assay for human Retinoic Acid Alpha Receptor Agonism (RAR) (AID 2283361). In outline:
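Agonist-mode TR-FRET binding format using extracted protein, measured at 2 h post-dosing. Initial duplicate single-point screen at 25 uM preceded concentration series for actives; activity was normalized to DMSO baseline.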

For assay [12], the target named is Androgen Receptor/SRC-1 Co-activator, AR (gene 367) (UniProt P10275). The assay is described as follows: OT_AR_ARSRC1_0480: Odyssey Thera (OT) 8-hour HEK293T Protein-Complementation Assay for Androgen Receptor/SRC-1 Co-activator (AID 2283354).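 Note: hits raise the complementation signal above DMSO so AC50 marks enhancers.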 In outline:
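Reconstituted split-Venus YFP signal from AR–SRC-1 interaction, read by imaging 8 h post-dose in stable HEK293T lines. The 488 nm nucleus-to-cytoplasm ratio (≥400 cells/image) was fitted upward against DMSO.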

Assay [13] has as its target Bile acid receptor (Homo sapiens) (UniProt Q96RI1). The assay is described as follows: NVS_NR_hFXR_Agonist: NovaScreen (NVS) Nuclear Receptor Binding Assay for human Farnesoid X Receptor Agonism (FXR) (AID 2283347). In outline: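 Agonist-mode FXR assay read by time-resolved FRET 1 h after compound addition, using isolated human receptor protein without cells. Duplicate 25 uM single-point primary screen, concentration series for confirmed actives; DMSO as baseline.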

Assay [14] deals with rat Mineralocorticoid Receptor (MR), Nr3c2 (gene 25672) (UniProt P22199). The assay can be described thus: NVS_NR_rMR: NovaScreen (NVS) Nuclear Receptor Binding Assay for rat Mineralocorticoid Receptor (MR) (AID 2283355). Put shortly: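 Primary HTS ran in duplicate at a single 25 uM concentration, with concentration-series follow-up for actives. Receptor source: adrenalectomized rat brain supernatant, cell-free. Radioligand displacement read by scintillation at 24 h, relative to DMSO baseline.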

Molecules are shown by their SMILES. Values joined by “and” are separate entries in the source; they are usually repeats but may differ in a detail not shown here. Identical values can stand only once. Inconclusive results are not listed. A structure can be active in one record and inactive in another. Active and inactive are the calls of the source. Rule for the calls: active = hit-call score of the fitted dose curve at least 0.9, where 1 is the maximum; inconclusive = response in the unintended direction; inactive = score below 0.9.

Chain of Estrogen receptor beta (Homo sapiens) (Q92731 whole entry, looked up, the tested form may be a part): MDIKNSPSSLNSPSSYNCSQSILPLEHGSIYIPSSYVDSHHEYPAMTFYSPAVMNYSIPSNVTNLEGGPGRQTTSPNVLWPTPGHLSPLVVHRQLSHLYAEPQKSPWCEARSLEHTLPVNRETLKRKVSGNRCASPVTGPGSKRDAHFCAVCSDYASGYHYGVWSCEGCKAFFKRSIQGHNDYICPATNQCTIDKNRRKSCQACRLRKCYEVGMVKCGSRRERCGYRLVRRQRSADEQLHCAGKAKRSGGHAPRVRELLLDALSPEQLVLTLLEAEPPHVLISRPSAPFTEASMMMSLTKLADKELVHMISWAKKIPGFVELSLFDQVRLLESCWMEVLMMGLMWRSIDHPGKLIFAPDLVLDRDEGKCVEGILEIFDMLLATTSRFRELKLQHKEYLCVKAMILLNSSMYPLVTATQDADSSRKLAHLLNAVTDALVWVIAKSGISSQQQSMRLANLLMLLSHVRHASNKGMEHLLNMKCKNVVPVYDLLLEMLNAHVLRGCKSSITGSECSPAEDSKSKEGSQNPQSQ
Chain of Androgen Receptor/SRC-1 Co-activator, AR (gene 367) (P10275 whole entry, looked up): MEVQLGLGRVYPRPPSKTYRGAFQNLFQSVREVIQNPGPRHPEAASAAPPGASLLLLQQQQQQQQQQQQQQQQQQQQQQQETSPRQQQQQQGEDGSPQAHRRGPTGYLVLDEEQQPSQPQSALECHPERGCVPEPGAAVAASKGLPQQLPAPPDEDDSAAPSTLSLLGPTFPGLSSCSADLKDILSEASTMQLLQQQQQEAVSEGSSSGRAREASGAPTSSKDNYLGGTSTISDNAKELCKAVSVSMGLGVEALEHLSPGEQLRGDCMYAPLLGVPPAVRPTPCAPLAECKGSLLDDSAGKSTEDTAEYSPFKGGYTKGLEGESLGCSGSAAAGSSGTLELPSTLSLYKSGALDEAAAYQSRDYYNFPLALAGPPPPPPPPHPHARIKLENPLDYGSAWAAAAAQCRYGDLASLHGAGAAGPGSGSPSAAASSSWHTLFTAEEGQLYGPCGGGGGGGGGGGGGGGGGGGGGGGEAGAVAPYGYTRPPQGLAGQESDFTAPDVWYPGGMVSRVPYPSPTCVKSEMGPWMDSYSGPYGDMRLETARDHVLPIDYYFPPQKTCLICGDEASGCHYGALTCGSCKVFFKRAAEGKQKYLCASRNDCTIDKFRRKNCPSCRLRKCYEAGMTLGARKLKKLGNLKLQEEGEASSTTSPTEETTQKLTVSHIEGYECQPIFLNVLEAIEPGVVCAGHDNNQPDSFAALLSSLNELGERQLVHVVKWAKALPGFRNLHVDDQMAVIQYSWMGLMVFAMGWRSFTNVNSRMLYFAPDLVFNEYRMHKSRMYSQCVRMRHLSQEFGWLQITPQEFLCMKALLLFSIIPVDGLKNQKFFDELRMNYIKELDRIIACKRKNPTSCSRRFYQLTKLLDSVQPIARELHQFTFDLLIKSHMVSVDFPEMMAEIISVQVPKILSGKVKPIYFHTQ
Chain of Estrogen receptor (Homo sapiens) (P03372 whole entry, looked up, the tested form may be a part): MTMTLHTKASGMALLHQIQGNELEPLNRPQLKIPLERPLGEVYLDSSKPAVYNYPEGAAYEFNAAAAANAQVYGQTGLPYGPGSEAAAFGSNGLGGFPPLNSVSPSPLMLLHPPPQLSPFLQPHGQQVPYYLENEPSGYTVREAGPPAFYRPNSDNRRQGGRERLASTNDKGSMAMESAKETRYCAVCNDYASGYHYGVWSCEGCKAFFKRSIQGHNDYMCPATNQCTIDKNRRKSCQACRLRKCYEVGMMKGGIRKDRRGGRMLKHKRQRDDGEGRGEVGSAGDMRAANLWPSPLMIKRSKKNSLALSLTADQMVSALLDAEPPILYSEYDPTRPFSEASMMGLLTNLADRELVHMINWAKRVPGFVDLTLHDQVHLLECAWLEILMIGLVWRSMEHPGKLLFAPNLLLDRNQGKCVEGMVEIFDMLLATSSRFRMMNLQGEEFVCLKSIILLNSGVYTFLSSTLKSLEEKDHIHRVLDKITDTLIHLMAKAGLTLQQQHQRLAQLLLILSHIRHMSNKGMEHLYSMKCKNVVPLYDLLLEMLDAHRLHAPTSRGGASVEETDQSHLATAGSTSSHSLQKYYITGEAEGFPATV
T1 sequence (P03372 whole entry, looked up, the tested form may be a part): as above
T1 sequence (Q92731 whole entry, looked up, the tested form may be a part): as the sequence (Q92731 whole entry, looked up, the tested form may be a part) above
Chain of human Constitutive Androstane Receptor (CAR), NR1I3 (gene 9970) (Q14994 whole entry, looked up): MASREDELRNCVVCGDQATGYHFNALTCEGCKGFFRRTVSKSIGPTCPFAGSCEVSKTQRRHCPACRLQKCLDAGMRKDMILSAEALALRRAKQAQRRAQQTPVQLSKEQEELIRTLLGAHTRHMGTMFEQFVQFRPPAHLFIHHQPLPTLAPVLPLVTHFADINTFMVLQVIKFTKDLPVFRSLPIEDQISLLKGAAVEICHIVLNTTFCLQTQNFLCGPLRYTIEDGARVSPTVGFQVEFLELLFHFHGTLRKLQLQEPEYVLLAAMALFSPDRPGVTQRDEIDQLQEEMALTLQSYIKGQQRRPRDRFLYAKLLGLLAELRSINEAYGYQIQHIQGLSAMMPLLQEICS
Chain of Bile acid receptor (Homo sapiens) (Q96RI1 whole entry, looked up): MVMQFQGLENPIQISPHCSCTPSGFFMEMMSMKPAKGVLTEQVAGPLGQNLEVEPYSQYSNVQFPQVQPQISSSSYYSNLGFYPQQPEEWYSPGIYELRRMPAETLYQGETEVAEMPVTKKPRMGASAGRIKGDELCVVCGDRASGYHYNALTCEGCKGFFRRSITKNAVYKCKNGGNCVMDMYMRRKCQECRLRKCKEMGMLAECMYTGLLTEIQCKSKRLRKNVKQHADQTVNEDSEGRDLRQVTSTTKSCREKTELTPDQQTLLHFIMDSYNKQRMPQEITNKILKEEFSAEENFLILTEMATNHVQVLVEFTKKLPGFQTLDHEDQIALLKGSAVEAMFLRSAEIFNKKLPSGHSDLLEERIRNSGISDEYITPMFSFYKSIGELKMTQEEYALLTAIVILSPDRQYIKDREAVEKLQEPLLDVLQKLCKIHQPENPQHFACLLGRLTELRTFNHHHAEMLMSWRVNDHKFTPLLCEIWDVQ

Regarding `Fc1ccc(Oc2ccnc3cc(Cl)cc(Cl)c23)cc1`, the molecule was called inactive in [1], in assay [2], in [3], in [4] and in assay [5].
Regarding `C=CCC1=C(C)[C@@H](OC(=O)[C@@H]2[C@@H](C=C(C)C)C2(C)C)CC1=O`, the molecule was classed as inactive in assay [1] and in assay [2].
For `CCCN(CCC)c1c([N+](=O)[O-])cc(S(N)(=O)=O)cc1[N+](=O)[O-]`, the AC50 is 526 nM (active) and 6.79 µM (active) in [6]; 26.4 µM (active) in assay [9]. In addition, the molecule was called inactive in assay [7], in assay [8], in [1], in assay [9], in [2] and in [4]. The molecule was classed as inactive in assay [10] and in assay [11].
Take `CCOc1cc(Oc2ccc(C(F)(F)F)cc2Cl)ccc1[N+](=O)[O-]`: the molecule was called inactive in assay [1], in [2], in assay [3], in assay [4] and in assay [5].
With `Cc1ccc(-c2c(Cl)nc(C#N)n2S(=O)(=O)N(C)C)cc1`, the molecule was classed as inactive in [6], in assay [8], in assay [1], in assay [2], in [3] and in [12]. For the same molecule, the result in assay [4] and in assay [5] was inactive.
`CC(C)Oc1cc(-n2nc(C(C)(C)C)oc2=O)c(Cl)cc1Cl`: the outcome in assay [1], in [2], in [3], in assay [12], in assay [4] and in assay [5] was inactive.
For the molecule `CCNc1nc(Cl)nc(NCC)n1`, the molecule was classed as inactive in assay [6], in assay [7], in assay [1], in assay [2], in assay [3] and in [4]. The molecule was called inactive in assay [5].
With `N#Cc1cc(Br)c(O)c(Br)c1`, the call in assay [6], in assay [7], in [8], in assay [1], in [9] and in assay [2] was inactive. Besides, the result in assay [12] and in assay [10] was inactive.
Take `Cc1cc(Cl)ccc1OCC(=O)O`: the call in [7], in [8], in [1], in assay [2] and in [12] was inactive.
For `CCc1nn(C)c(C(=O)NCc2ccc(C(C)(C)C)cc2)c1Cl`, the molecule was classed as inactive in assay [13], in assay [1], in assay [2], in assay [3], in assay [4] and in assay [5].
Turning to `CCOC(=O)C(Cl)Cc1cc(-n2nc(C)n(C(F)F)c2=O)c(F)cc1Cl` (configuration not stated), the call in assay [1], in assay [2] and in assay [5] was inactive.
Take `COC(=O)C(C)Oc1ccc(Oc2ccc(Cl)cc2Cl)cc1` (configuration not stated): the outcome in assay [14] and in assay [5] was inactive.
Turning to `COc1cnc(OC)n2nc(NS(=O)(=O)c3c(OCC(F)F)cccc3C(F)(F)F)nc12`, the molecule was classed as inactive in [7], in assay [8], in [1], in assay [2], in [3] and in assay [5].
`COC(=O)C=C(C)OP(=O)(OC)OC`: the call in [1], in assay [2], in assay [3] and in assay [4] was inactive.
As for `CC1=C(C(=O)Nc2ccccc2)SCCO1`, the call in assay [1], in assay [3], in assay [12], in assay [4] and in assay [5] was inactive.

For the origin of these results see PubChem BioAssay (EPA / NIEHS).
